RTF Ca sens inh: cardiac RTF calcium desensitization; P19429+P45379; IANBD-labeled cardiac RTF, Ca2+ fluorescence; inhibition, % at 7.15 µM; 340,000 compounds, 0.12% hits; AID 493244;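 active = inhibition above the mean inhibition of all tested compounds plus 3 SD, cut at about 17% in these data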;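 note: assay run at fixed EC70 calcium of 1.6 mM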
E coli Lon inh: inhibits E. coli Lon protease | purified E. coli Lon protease, fluorescence polarization | P0A9M0 | inhibition, % at 7.94 µM | 360,000 compounds, 0.42% hits; in the data active = inhibition above about 13%, passing the limit was not always enough;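 note: 0% = enzyme with probe and DMSO and 100% = no enzyme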
RTF Ca sens act: increases calcium sensitivity of human cardiac regulated thin filaments. P19429+P45379. IANBD-labeled TnC RTF fluorescence at EC20 calcium; 0% EC20 calcium, 100% full calcium. activation, % at 7.2 µM. 340,000 compounds, 0.24% hits;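 active = activation above the mean over all tested compounds plus 3 SD, cut at about 30% in these data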;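 note: rise in fluorescence read as greater calcium sensitivity of cardiac thin filaments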
Keap1 Nrf2 FP: Keap1-Nrf2 (human) interaction inhibition; Q14145; Keap1 Kelch-Nrf2 peptide fluorescence polarization, 1536-well; inhibition, % at 9.4 µM; 340,000 compounds, 0.15% hits; AID 504523; in the data active = inhibition above about 12%; inconclusive = no clear call, values can overlap the other calls; inactive = below about 7.3%;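 note: human Keap1 Kelch domain with fluorescein labeled Nrf2 9mer peptide probe; 0% = neutral control wells and 100% = peptide positive control; higher means more block of Keap1 binding to Nrf2 peptide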
LANA-H2B inh: blocks KSHV LANA binding to histone H2A/H2B; Q9QR71; cell-free LANA-H2A/H2B peptide, fluorescence polarization; inhibition, % (no concentration beside the values); 320,000 compounds, 0.6% hits; in the data active = inhibition mostly above about 10%, no sharp cut-off; inactive = mostly below about 6.7%
C-LANA FP: blocks KSHV LANA C-terminal domain binding to DNA; MBP-C-LANA/FAM-LBS DNA binding, fluorescence polarization; inhibition, % at 9 µM; 340,000 compounds, 0.078% hits; AID 504423;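 active = highest replicate inhibition at or above 60% at 9 µM, even if other replicates fall short; inactive = all replicates below 60% inhibition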;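 note: 0% = neutral control wells and 100% = 4 µM acridine orange control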
An asterisk follows results filed as active; i = inactive; ? = inconclusive; · = not tested or not shown; + = active, no number; ! = not active in a repeat. Only some compounds are listed: those with a hit (about 1.3% of all), similar ones and a draw of the others.

SMILES | RTF Ca sens inh | E coli Lon inh | RTF Ca sens act | Keap1 Nrf2 FP | LANA-H2B inh | C-LANA FP
COc1cccc(/C=C/C(=O)OCC(=O)N2c3ccccc3CC2C)c1OC (stereo unspecified) | -5 | -4 | -15 | 2 | · | -1
CCN(CC(=O)NCc1cccs1)C(=O)COc1cccc(C(F)(F)F)c1 | -2 | 3 | -3 | 5 | -1 | 1
Cc1ccc(NC(=O)CN(C)C(=O)c2cc3c(s2)CCCCC3)cc1 | 5 | 0 | -1 | 0 | 21* | 1
CCC(=O)c1ccc(OCc2ccc(C(=O)OC)cc2)cc1 | -3 | 8 | 4 | -6 | 14* | 1
O=S(c1ccccc1O)S(=O)c1ccccc1O (stereo unspecified) | -8 | -6 | -6 | -10 | · | 14
CN(C)CCOC(c1ccccc1)c1ccccc1 (tested in a mixture with another compound) | i | · | i | · | 13* | ·
Cc1cccc(N2CCN(C(=O)COc3ccc4c(C)cc(=O)oc4c3C)CC2)c1C | -6 | 2 | 1 | -4 | -8 | -1
CCO[C@@H]1OC(C(=O)N2CCN(Cc3ccc4c(c3)OCO4)CC2)=C[C@H](c2csc3ccccc23)[C@H]1CCCO | 5 | -7 | 1 | -5 | 14* | -1
COc1cccc(CN2CCC(n3nccc3NC(=O)CCCc3ccccc3)CC2)c1 | -1 | 2 | 7 | -3 | -1 | -1
COc1ccc(/C=C2\CCCc3c2nc2ccccc2c3C(=O)O)cc1OC | · | · | · | · | 91* | ·
O=C(Nc1ccc(F)c(Cl)c1)C1CC(=O)N(Cc2ccccc2)C1 (stereo unspecified) | 4 | -1 | 1 | 0 | 0 | -1
O=C(c1cc2cc(Br)ccc2o1)N1CCN(c2ccccc2)CC1 | -4 | -15 | 4 | -4 | 16* | 1
COCCNC(=O)CN(Cc1ccc2c(c1)OCO2)C(=O)CCC(=O)Nc1nccs1 | -7 | 0 | -1 | -2 | 18* | 1
CC(C)(C)c1ccc(C(=O)NCc2nnc(SCC(=O)NCC3CCCO3)o2)cc1 (stereo unspecified) | -5 | -10 | -4 | -3 | -2 | 1
O=C(O)CC(CC(=O)N1CCN(C(=O)c2ccco2)CC1)c1ccccc1 (stereo unspecified) | 0 | 7 | -7 | -2 | -4 | 1
O=C(C1=C(O)C(=O)N(CCN2CCOCC2)C1c1ccc(F)cc1)c1cc2ccccc2o1 (stereo unspecified) | -5 | -1 | 4 | -7 | -7 | -1
CNc1cncc(-c2cccc(C(=O)NC3CC3)c2)n1 | · | 2 | · | · | · | ·
CCN(C[C@H]1N[C@@](Cc2ccccc2)(C(=O)OC)[C@H]2C(=O)N(Cc3ccccc3)C(=O)[C@@H]12)S(=O)(=O)c1ccc(C(C)(C)C)cc1 | -6 | 1 | -9 | -3 | 67* | 0
O=C(CCc1ccc(S(=O)(=O)N2CCOCC2)cc1)OCC(=O)c1ccccc1 | -3 | -14 | 37* | -9 | 6 | 0
O=C(c1cc(Cl)nc2ccccc12)N1CCN(Cc2ccc3c(c2)OCO3)CC1 | 6 | -8 | 0 | -5 | 21* | 2
COc1ccc(NC(=O)c2cc(OC)c(OC)c(OC)c2)cc1S(=O)(=O)N1CCCCC1 | 5 | 2 | 0 | -3 | 2 | -1
Cc1cc(S(=O)(=O)N2CCN(CC(=O)NCCc3cccs3)CC2)ccc1Br | -6 | -2 | -3 | -9 | + | 3
COc1ccccc1NC(=O)NC1CC(=O)N(c2ccc3c(c2)OCCO3)C1 (stereo unspecified) | -1 | 9 | -1 | -2 | -5 | 0
Cc1nn(-c2ccc(N3CCCCC3)nn2)c(C)c1CCC(=O)Nc1cc(F)ccc1F | 2 | -1 | -6 | -4 | 2 | 2
COc1cc(/C=C/C(=O)OCC(=O)NC(=O)NC(C)C)ccc1OCC#N | -7 | 0 | -2 | 2 | -3 | 0
O=C(Nc1nc2c(s1)CN(Cc1ccccc1)CC2)c1cccc(S(=O)(=O)N2CCc3ccccc32)c1 | -74 | -113 | 67* | -6 | 3 | 9
Cc1ccc2cccc(NC(=S)NC(=O)c3ccccc3)c2n1 | -16 | -13 | 4 | 4 | 1 | 1
COc1ccc(-c2cc(C(=O)N3CC4(C)CC3CC(C)(C)C4)no2)cc1OC (stereo unspecified) | 3 | -6 | 2 | -6 | 55* | -1
CCn1c(SCC(=O)N2c3ccccc3Sc3ccccc32)nnc1-c1ccco1 | -5 | -7 | 0 | -3 | -6 | -1
